Inconclusive results are not listed. Where a call stands in place of a potency, no number is given. Values without a mark were called inactive. Active and inactive are the calls of the source. Calls come from the whole dose curve; as a rule, active = well fitted curve in the direction sought with a large enough effect; inconclusive = small, poorly fitted or top-dose-only effect, or another doubt; inactive = no such curve, though single readings can be large; an effect the other way counts as inactive or inconclusive.
How the values were obtained:
[1] = Primary qHTS for inhibitors of nuclear receptor binding SET domain protein 2 (NSD2) in an isogenic RCH-ACV NSD2 p.E1099K mutant (9B) (AID 1645876); conditions: RCH-ACV NSD2 E1099K (9B) viability, CellTiter-Glo, 72 h; series mostly up to 44.9 µM
[2] = Primary qHTS for inhibitors of nuclear receptor binding SET domain protein 2 (NSD2) in an RCH-ACV wild type WT cells (2C) (AID 1645877); conditions: RCH-ACV (leukaemia line) NSD2 WT (2C) viability, CellTiter-Glo, 72 h; series mostly up to 44.9 µM
Note: nearly all actives have a fitted effect of over 70% in size.
Potency is the fitted concentration of half-maximal effect.

C[C@@H]1O[C@@H](O[C@@H]2[C@@H](O)[C@@H](O[C@]3(CO)O[C@H](CO)[C@@H](O)[C@@H]3OC(=O)/C=C/c3ccc(O)cc3)O[C@H](CO)[C@H]2OC(=O)/C=C/c2ccc(O)cc2)[C@H](O)[C@H](O)[C@H]1O[C@@H]1O[C@@H](C)[C@H](O[C@@H]2OC[C@](O)(CO)[C@H]2O)[C@@H](O)[C@H]1O
outcome [1]: inactive [at 9.23 µM] | activity change, negative = cell killing [2]: 1.71% [at 9.23 µM]

C=C(C(=O)O)[C@H]1C[C@]2(C)[C@@H](O)CC[C@]23O[C@H]1C[C@@H]3C
Potency [1]: inactive | Potency [2]: inactive

CC1CC[C@]2(C(=O)O)CC[C@]3(C(=O)O)C(=CCC4[C@@]5(C)CC[C@H](O[C@@H]6O[C@H](CO)[C@@H](O)[C@H](O)[C@H]6O)C(C)(C)C5CC[C@]43C)C2C1C (stereo partly specified)
Potency [1]: inactive | Potency [2]: inactive

COC(=O)C[C@H]1C(C)(C)[C@H](OC(C)=O)C2CC3=C4CC(=O)O[C@@H](c5ccoc5)[C@]4(C)CCC3[C@@]1(C)C2=O (stereo partly specified)
Potency [1]: inactive | Potency [2]: inactive

CC(=O)NC1C(OC(C)(C)C2CCC3(C)C=C(C4CCC5C4(C)CC(O)C4OC(C(C)(C)O)CCC45C)CCC3O2)OC(CO)C(O)C1O (stereo unspecified)
Potency [1]: inactive | Potency [2]: inactive

CC1(C)CC[C@]2(C(=O)O[C@@H]3O[C@H](CO)[C@@H](O)[C@H](O)[C@H]3O)CC[C@]3(C)C(=CCC4[C@@]5(C)CC[C@H](O[C@@H]6O[C@H](C(=O)O)[C@@H](O)[C@H](O)[C@H]6O)C(C)(C)C5CC[C@]43C)C2C1 (stereo partly specified)
activity change, negative = viability loss [1]: -3.82% [at 9.23 µM] | activity change, negative = cell killing [2]: 4.17% [at 9.23 µM]

C[C@@H]1O[C@@H](O[C@H]2[C@H](O)[C@@H](O)[C@H](OC3CCC4(C)C5CCC(C)(C(CO)OC6OC(CO)C(O)C(O)C6O)CC5=CCC4C3(C)C)O[C@@H]2CO)[C@H](O)[C@H](O)[C@H]1O (stereo partly specified)
Potency [1]: inactive | Potency [2]: inactive

CC(C)(C)c1ccc(S(=O)(=O)Nc2ccc(Cl)cc2C(=O)c2cc[n+]([O-])cc2)cc1
Potency [1]: inactive | Potency [2]: inactive

N=c1nc2n(cc1F)C1OC(CO)C(O)C1O2 (stereo unspecified)
Potency [1]: 57.8 nM (active) | Potency [2]: 18.3 nM (active)

C=C1C(=O)O[C@H]2C1[C@H](OC(=O)/C(=C/CO)COC(=O)/C(C)=C/CO)CC(=C)[C@@H]1CC(=O)[C@@H](C)[C@@H]12 (stereo partly specified)
Potency [1]: 3550 nM (active) | Potency [2]: 1780 nM (active)

CC(O)/C=C/C1(O)C(C)C(O[C@@H]2O[C@H](CO)[C@@H](O)[C@H](O)[C@H]2O)C(O)CC1(C)C (stereo partly specified)
Potency [1]: inactive | Potency [2]: inactive

Nc1nc2c(ncn2[C@@H]2O[C@@H]3COP(=O)(O)O[C@H]3[C@H]2O)c(=O)[nH]1
Potency [1]: inactive | Potency [2]: inactive

COc1cc(C)c(C(=O)O[C@H]2[C@@H](OC(C)=O)[C@H](n3ccc(=O)[nH]c3=O)O[C@@H]2CO)c(OC)c1
Potency [1]: inactive | Potency [2]: inactive

From PubChem BioAssay (NCATS)
